The values that follow come from the supplement of paper PMC8269313.

The test system of the experiment is 4T1. In words: % inhibition of 4T1 cell number vs DMSO control; higher = stronger growth inhibition. The settings on record: 1 µM, 3 days. Summed up:
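4T1-H2B-GFP mouse breast cancer cells (3000 per well, 2% FBS medium) were seeded in 96-well imaging plates on plastic, denuded lung or mCAF1 fibroblast-derived matrix, Matrigel (15 μg/mL) or 0.2% gelatin; edge wells were left unused. After 16 h, kinase inhibitors were added at 1 μM final for 3 days. Plates were formalin-fixed, DAPI-stained and imaged on an INCell Analyzer 2200, and GFP-positive nuclei were counted. Percent inhibition of cell number was calculated relative to DMSO control.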

Setting [1] is: substrate: lung fibroblast-derived matrix.
The mark [2] stands for this setting: substrate: mCAF1 fibroblast-derived matrix.

The structures appear in SMILES notation.

Consider `O=[N+]([O-])/C=C/c1ccc2c(c1)OCO2` [Syk Inhibitor III], for which the “% inhibition of 4T1 cell number” value (substrate: Matrigel) was -4.15%; the “% inhibition of 4T1 cell number” value (substrate: gelatin) is -72.6%; the “% inhibition of 4T1 cell number” value under setting [1] is -12.2%; the “% inhibition of 4T1 cell number” value under setting [2] is -33.4%; the “% inhibition of 4T1 cell number” value (substrate: plastic) was -19.4%.

Take `CC(C)(C)c1cc(C=C(C#N)C#N)cc(Br)c1O`: the “% inhibition of 4T1 cell number” value runs as follows: (substrate: Matrigel) 46.6%; (substrate: gelatin) -2.78%; under setting [1], 2.02%; under setting [2], 0.929%; (substrate: plastic) 35.7%.

As to `NC(=NN=Cc1ccc(-c2cccc([N+](=O)[O-])c2)o1)N[N+](=O)[O-]` [ERK Inhibitor III], the “% inhibition of 4T1 cell number” value runs as follows: (substrate: Matrigel) 24.7%; (substrate: gelatin) 24.5%; under setting [1], -2.29%; under setting [2], -12.4%; (substrate: plastic) 41.4%.

For the compound `COC(=O)[C@]1(O)C[C@@H]2O[C@@]1(C)n1c3ccccc3c3c4c(c5c6ccccc6n2c5c31)C(=O)NC4` [K-252a, Nocardiopsis sp.], the “% inhibition of 4T1 cell number” value by setting is: (substrate: Matrigel) 87.4%; (substrate: gelatin) 91.8%; under setting [1], 2.02%; under setting [2], 98.1%; (substrate: plastic) 91.5%.

In the case of `COc1ccc2c(c1)/C(=C/c1cnc[nH]1)C(=O)N2`, the “% inhibition of 4T1 cell number” value by setting is: (substrate: Matrigel) 24.5%; (substrate: gelatin) 50.7%; under setting [1], 8.25%; under setting [2], 17.6%; (substrate: plastic) 17.3%.

For `COc1ccc2c(c[n+](C)c3c4cc5c(cc4ccc23)OCO5)c1OC` [Chelerythrine Chloride], the “% inhibition of 4T1 cell number” value is 20% (substrate: Matrigel); -43% (substrate: gelatin); 4.48% under setting [1]; 8.26% under setting [2]; -4.98% (substrate: plastic).

In the case of `O=C1NC(=O)c2c1c1c3ccccc3n3c1c1c2c2ccccc2n1[C@H]1CC[C@@H]3O1`, the “% inhibition of 4T1 cell number” value reads like this: (substrate: Matrigel) 30%; (substrate: gelatin) 44.2%; under setting [1], -1.14%; under setting [2], 29.4%; (substrate: plastic) 87.4%.

As to `O=S(=O)(c1c(O)c(Cl)cc(Cl)c1Cl)c1c(O)c(Cl)cc(Cl)c1Cl` [p38 MAP Kinase Inhibitor IV], the “% inhibition of 4T1 cell number” value (substrate: Matrigel) was -24.4%; the “% inhibition of 4T1 cell number” value (substrate: gelatin) came out at 7.41%; the “% inhibition of 4T1 cell number” value under setting [1] was -2.09%; the “% inhibition of 4T1 cell number” value under setting [2] turned out to be 31.2%; the “% inhibition of 4T1 cell number” value (substrate: plastic) was -30.3%.
